# Measured values published in PubChem BioAssay (Tox21).
# Where “and” joins values, the source holds several entries; their conditions need not be identical. Equal entries are not always repeated. Records with an inconclusive call do not appear. A call without a number means that no potency is given here. Where a structure was tested more than once in an assay, its records may differ in their call. Calls of active or inactive are those of the source. Unless noted, the call rests on the fitted dose curve; in most records, active means well fitted curve in the direction sought with a large enough effect in the repeat runs; inconclusive means weak or mixed curves; inactive means no such curve, though single readings can be large; an effect the other way counts as inactive or inconclusive.
# Columns and labels:
# [1] = qHTS assay to identify small molecule agonists of the estrogen receptor alpha (ER-alpha) signaling pathway in the presence of an antagonist - cell viability counter screen (AID 1259386);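 further: cells exposed to compounds for 22 h at 37 °C before the viability read; nearly all actives have a fitted effect of over 30% in size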; further: potency means the concentration at half of the fitted maximal effect
# Outline: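 Using estrogen-depleted VM7Luc4E2 cells, the 15-concentration compound series was applied together with 10.0nM ICI-182,780 and incubated 22hr at 37C/5% CO2. Cell viability was then scored by CellTiter-Fluor.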
# [2] = target: Progesterone receptor (Homo sapiens) (UniProt P06401); assay: qHTS assay to identify small molecule agonists of the progesterone receptor (PR) signaling pathway (AID 1346784; calls by dose curve; further: nearly all actives have a fitted effect of over 30% in size)
# Progesterone receptor (Homo sapiens), sequence (P06401 whole entry, looked up): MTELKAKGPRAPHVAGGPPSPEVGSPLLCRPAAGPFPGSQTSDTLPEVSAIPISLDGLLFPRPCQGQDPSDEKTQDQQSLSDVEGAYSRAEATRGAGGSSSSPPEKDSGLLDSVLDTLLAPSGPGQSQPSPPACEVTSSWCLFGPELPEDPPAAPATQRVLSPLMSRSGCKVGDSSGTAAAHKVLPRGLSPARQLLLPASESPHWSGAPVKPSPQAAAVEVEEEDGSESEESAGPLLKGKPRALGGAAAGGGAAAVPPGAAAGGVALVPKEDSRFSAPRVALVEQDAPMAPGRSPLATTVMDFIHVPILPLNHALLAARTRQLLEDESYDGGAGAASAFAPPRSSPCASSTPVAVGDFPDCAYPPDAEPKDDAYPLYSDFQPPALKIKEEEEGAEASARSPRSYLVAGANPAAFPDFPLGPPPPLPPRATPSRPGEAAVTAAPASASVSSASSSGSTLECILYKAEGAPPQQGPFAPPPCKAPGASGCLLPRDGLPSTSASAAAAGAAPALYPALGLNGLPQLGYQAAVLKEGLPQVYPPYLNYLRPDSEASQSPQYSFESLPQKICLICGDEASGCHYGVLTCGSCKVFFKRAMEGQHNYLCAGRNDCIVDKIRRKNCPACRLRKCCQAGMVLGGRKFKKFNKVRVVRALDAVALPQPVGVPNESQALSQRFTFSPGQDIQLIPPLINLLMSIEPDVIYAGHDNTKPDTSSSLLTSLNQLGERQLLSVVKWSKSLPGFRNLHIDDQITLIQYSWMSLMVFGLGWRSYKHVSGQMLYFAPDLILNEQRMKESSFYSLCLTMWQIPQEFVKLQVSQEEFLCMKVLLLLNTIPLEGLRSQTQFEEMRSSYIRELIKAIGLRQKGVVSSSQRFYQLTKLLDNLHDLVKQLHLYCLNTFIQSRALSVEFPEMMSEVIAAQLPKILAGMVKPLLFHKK
# Outline: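 Agonist mode, quantitative HTS format in a HEK 293T line expressing a UAS-controlled beta-lactamase reporter; 16 hr compound exposure at 37C in 2% charcoal-stripped FBS, then LiveBLAzer B/G FRET fluorescence.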
# [3] = target: Progesterone receptor (Homo sapiens) (UniProt P06401); assay: qHTS assay to identify small molecule antagonists of the progesterone receptor (PR) signaling pathway (AID 1346795; active means well fitted inhibition curve with a large enough effect in the signal ratio in the repeat runs, not every such curve was filed as active; the % refers to the signal ratio)
# Outline: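 HEK293T PR-UAS-bla reporter cells in charcoal-stripped serum (2%) received compound after a 6 hr settling period, followed by R5020 agonist at 1 nM final; 16 hr incubation preceded the FRET substrate step and fluorescence measurement.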
# [4] = qHTS assay to identify small molecule antagonists of the progesterone receptor (PR) signaling pathway - cell viability counter screen (AID 1346798); further: series mostly up to about 92 µM; nearly all actives have a fitted effect of over 50% in size
# Outline: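 Same-well multiplex: after 16 hr at 37C with compound and R5020 stimulation, HEK293T cells carrying a UAS-bla reporter received LiveBLAzer substrate (2 hr RT), then CellTiter-Glo (30 min RT) for luminescent viability.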
# [5] = qHTS assay to identify small molecule agonists of the progesterone receptor (PR) signaling pathway - cell viability counter screen (AID 1346799; calls by dose curve; further: nearly all actives have a fitted effect of over 45% in size; further: potency means the concentration at half of the fitted maximal effect)
# Outline: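 Counter screen for cytotoxicity: compound-treated PR-UAS-bla HEK293T cells (16 hr, 37C, 5% CO2) were assayed with CellTiter-Glo, luminescence measured after 30 min at room temperature.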
# [6] = qHTS assay to identify small molecule agonists of the TGF-beta/Smad signaling pathway - cell viability counter screen (AID 1346829); further: nearly all actives have a fitted effect of over 45% in size; further: potency means the concentration at half of the fitted maximal effect
# Outline: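 Luminescence from CellTiter-Glo, read after a 30 min room-temperature incubation, gives cell viability of SBE-bla HEK 293T cells treated 5 hr with compounds at 37 C.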
# [7] = qHTS assay to identify small molecule agonists of the TGF-beta/Smad signaling pathway (AID 1346859; active means well fitted activation curve with a large enough effect in the signal ratio in the repeat runs, not every such curve was filed as active; the % refers to the signal ratio; further: series mostly up to about 77 µM)
# Outline: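 Smad-responsive beta-lactamase reporter cells (HEK 293T) received compounds from DMSO stocks after overnight attachment, were incubated 5 hr, then treated 2 hr with FRET substrate before dual-emission fluorescence measurement (405 nm excitation).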
# [8] = target: Thyrotropin-releasing hormone receptor (Homo sapiens) (UniProt P34981); assay: qHTS assay to identify small molecule antagonists of the thyrotropin-releasing hormone receptor (TRHR) signaling pathway (AID 1346877; active means well fitted inhibition curve with a large enough effect in the repeat runs, not every such curve was filed as active; further: series mostly up to about 51 µM)
# Thyrotropin-releasing hormone receptor (Homo sapiens), sequence (P34981 whole entry, looked up): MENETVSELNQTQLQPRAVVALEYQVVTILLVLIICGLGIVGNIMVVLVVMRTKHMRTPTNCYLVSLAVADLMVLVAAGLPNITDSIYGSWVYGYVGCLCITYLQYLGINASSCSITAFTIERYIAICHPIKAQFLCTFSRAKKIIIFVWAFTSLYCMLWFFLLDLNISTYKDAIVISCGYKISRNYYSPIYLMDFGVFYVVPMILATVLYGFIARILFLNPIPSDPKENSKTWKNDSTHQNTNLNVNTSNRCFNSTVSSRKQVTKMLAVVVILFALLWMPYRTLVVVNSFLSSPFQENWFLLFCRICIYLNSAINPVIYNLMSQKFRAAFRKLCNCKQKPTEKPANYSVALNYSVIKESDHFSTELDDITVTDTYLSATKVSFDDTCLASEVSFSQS
# Outline: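 Calcium signal in dye-loaded TRHR/HEK293 cells; compounds added 5 min before TRH (1 nM final); fluorescence monitored 3 min at 1 s steps.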
# [9] = target: Thyrotropin-releasing hormone receptor (Homo sapiens) (UniProt P34981); assay: qHTS assay to identify small molecule agonists of the thyrotropin-releasing hormone receptor (TRHR) signaling pathway (AID 1346891; calls by dose curve;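 further: HEK293 cells expressing TRHR with calcium dye readout; series mostly up to about 58 µM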)
# Outline: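 Agonist-mode calcium mobilisation screen: TRHR-transfected HEK293 cells cultured overnight (18 h), dye-loaded for 2 h at 37 °C, exposed to compounds, and monitored by fluorescence for 3 min.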
# [10] = Caspase-3/7 induction in HepG2 cells by small molecules, qHTS assay (AID 1346978); further: nearly all actives have a fitted effect of over 15% in size
# Outline: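 Wild-type HepG2 cells (2,000/well) were settled 5 h at 37 C, 5% CO2, then exposed to compounds in DMSO for 17 h. Caspase-3/7 activity was read by luminescence 30 min after adding Caspase-Glo 3/7 reagent at room temperature.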
# [11] = Caspase-3/7 induction in CHO-K1 cells by small molecules, qHTS cell viability counter screen (AID 1346979); further: nearly all actives have a fitted effect of over 35% in size; further: potency means the concentration at half of the fitted maximal effect
# Outline: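 In the same wells as the caspase read, viability of compound-treated wild-type CHO-K1 cells was assessed using CellTiter-Fluor, added after 16hr at 37C and measured by fluorescence following 1hr further incubation.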
# [12] = Caspase-3/7 induction in CHO-K1 cells by small molecules, qHTS assay (AID 1346980); further: nearly all actives have a fitted effect of over 15% in size
# Outline: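 Wild-type cells were seeded at 1,500 per well and settled 5 hr at 37 C, 5% CO2, then exposed to DMSO-dissolved compounds for 17 hr. Caspase-Glo 3/7 reagent was added, and luminescence was read after 30min at room temperature.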
# [13] = Caspase-3/7 induction in HepG2 cells by small molecules, qHTS cell viability counter screen (AID 1346981); further: series mostly up to about 92 µM; nearly all actives have a fitted effect of over 30% in size
# Outline: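 After a 5-hr attachment period at 37 C and 5% CO2, wild-type HepG2 cells received compounds in DMSO. Sixteen hours later CellTiter-Fluor was dispensed and the fluorescent signal quantified after a further hour.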
# [14] = Human pregnane X receptor (PXR) small molecule agonists, qHTS cell viability counter screen (AID 1346977); further: nearly all actives have a fitted effect of over 50% in size; further: potency means the concentration at half of the fitted maximal effect
# Outline: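 Measures live-cell protease fluorescence (CellTiter-Fluor) in PXR-Luc HepG2 cells treated 24hr with compounds at 37C. Cells had 5hr to attach before pin transfer of DMSO solutions.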
# [15] = target: Nuclear receptor subfamily 1 group I member 2 (Homo sapiens) (UniProt O75469); assay: Human pregnane X receptor (PXR) small molecule agonists, qHTS assay (AID 1346982); further: nearly all actives have a fitted effect of over 35% in size; further: potency means the concentration at half of the fitted maximal effect
# Nuclear receptor subfamily 1 group I member 2 (Homo sapiens), sequence (O75469 whole entry, looked up): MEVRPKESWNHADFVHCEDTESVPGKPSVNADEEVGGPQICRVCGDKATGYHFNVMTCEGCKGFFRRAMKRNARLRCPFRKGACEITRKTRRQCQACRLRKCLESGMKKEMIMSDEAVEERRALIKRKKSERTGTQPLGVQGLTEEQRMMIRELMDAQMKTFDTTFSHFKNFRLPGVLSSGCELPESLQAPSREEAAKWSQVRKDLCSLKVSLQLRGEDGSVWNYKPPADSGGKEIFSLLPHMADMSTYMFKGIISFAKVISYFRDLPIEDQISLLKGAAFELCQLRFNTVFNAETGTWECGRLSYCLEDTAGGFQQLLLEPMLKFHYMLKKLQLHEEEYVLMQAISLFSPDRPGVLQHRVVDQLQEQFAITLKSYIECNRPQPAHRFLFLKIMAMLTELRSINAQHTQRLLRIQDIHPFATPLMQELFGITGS
# Outline: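 Tox21 qHTS; PXR-Luc HepG2; compounds pinned from DMSO; 24 hr, 37 C; ONE-Glo luciferase detection, 30 min room temperature.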
# [16] = target: Cytochrome P450 2D6 (Homo sapiens) (UniProt P10635); assay: Cytochrome P450 Family 2 Subfamily D Member 6 (CYP2D6) small molecule antagonists: luciferase reporter qHTS assay (AID 1671196); further: series mostly up to about 120 µM; nearly all actives have a fitted effect of over 50% in size
# Cytochrome P450 2D6 (Homo sapiens), sequence (P10635 whole entry, looked up): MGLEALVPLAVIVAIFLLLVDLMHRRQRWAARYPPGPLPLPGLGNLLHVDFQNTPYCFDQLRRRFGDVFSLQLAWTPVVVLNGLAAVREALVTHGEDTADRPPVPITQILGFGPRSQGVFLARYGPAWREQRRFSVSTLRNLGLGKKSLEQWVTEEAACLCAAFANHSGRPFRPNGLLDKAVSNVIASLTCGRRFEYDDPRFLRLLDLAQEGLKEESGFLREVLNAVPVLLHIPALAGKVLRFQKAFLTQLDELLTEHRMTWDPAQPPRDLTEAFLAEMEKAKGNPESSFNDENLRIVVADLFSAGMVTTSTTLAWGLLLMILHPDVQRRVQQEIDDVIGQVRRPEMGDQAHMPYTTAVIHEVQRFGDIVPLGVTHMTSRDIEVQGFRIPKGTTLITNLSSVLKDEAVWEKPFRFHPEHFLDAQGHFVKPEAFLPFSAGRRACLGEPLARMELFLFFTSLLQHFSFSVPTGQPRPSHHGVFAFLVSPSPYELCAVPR
# Outline: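 Room-temperature luminescent CYP2D6 activity assay: compound preincubated 10 min with enzyme–substrate mix, NADPH-initiated reaction 1 h, detection reagent 20 min before reading.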
# [17] = target: Cytochrome P450 2C19 (Homo sapiens) (UniProt P33261); assay: Cytochrome P450 Family 2 Subfamily C Member 19 (CYP2C19) small molecule antagonists: luciferase reporter qHTS assay (AID 1671197); further: nearly all actives have a fitted effect of over 65% in size; further: potency means the concentration at half of the fitted maximal effect
# Cytochrome P450 2C19 (Homo sapiens), sequence (P33261 whole entry, looked up): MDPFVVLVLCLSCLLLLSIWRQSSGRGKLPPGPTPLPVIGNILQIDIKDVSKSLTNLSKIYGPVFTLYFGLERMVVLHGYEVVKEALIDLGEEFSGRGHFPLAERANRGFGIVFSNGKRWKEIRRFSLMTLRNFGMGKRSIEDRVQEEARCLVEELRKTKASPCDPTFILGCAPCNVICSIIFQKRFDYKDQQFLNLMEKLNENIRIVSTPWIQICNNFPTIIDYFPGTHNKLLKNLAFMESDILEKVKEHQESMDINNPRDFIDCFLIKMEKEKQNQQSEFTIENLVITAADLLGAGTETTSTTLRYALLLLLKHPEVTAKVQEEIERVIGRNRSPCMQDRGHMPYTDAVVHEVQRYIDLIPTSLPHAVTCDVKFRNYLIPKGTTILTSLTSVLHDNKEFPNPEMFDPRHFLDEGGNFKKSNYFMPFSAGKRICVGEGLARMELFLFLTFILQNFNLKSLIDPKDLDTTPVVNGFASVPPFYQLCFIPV
# Outline: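 CYP2C19 P450-Glo, 1536-well qHTS. Cpd + enzyme/proluciferin substrate 10 min RT; + NADPH regen, 37C 1 h; stop with luciferin detection reagent, 20 min RT, luminescence (RLU). Pos ctrl ketoconazole.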
# [18] = target: Cytochrome P450 2C9 (Homo sapiens) (UniProt P11712); assay: Cytochrome P450 Family 2 Subfamily C Member 9 (CYP2C9) small molecule antagonists: luciferase reporter qHTS assay (AID 1671198); further: nearly all actives have a fitted effect of over 50% in size; further: potency means the concentration at half of the fitted maximal effect
# Cytochrome P450 2C9 (Homo sapiens), sequence (P11712 whole entry, looked up): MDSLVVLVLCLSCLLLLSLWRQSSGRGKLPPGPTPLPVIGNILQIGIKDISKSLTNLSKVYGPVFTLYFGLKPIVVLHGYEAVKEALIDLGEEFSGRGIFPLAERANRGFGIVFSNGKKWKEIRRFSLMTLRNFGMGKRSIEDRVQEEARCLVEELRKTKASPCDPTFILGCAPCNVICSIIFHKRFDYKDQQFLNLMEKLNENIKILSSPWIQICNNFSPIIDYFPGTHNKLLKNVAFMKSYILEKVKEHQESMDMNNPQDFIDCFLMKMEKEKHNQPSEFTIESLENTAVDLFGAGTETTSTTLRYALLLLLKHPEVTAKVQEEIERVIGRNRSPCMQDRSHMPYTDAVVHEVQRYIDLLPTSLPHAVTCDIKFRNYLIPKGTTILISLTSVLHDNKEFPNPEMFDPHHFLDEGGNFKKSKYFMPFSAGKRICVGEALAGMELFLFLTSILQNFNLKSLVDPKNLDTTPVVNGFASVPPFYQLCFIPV
# Outline: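 CYP2C9 activity was measured with a P450-Glo proluciferin substrate. Enzyme–substrate mix was held with compound for 10 min at room temperature, then NADPH regeneration solution was added for 1 h at 37C. Luciferin product was read as luminescence.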
# [19] = target: Nuclear receptor subfamily 1 group I member 2 (Homo sapiens) (UniProt O75469); assay: Human pregnane X receptor (PXR) activation by small molecules, qHTS assay (AID 1346985); further: nearly all actives have a fitted effect of over 40% in size
# Outline: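 DPX-2 cells (HepG2 co-transfected with a PXR response element and a CYP3A4-promoter luciferase construct) were seeded at 2,000 per well, rested 5 hr at 37C, then exposed to DMSO-dissolved compounds for 24 hr. Activation was read as luciferase luminescence.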
# [20] = qHTS assay to identify small molecule antagonists of the TGF-beta/Smad signaling pathway - cell viability counter screen (AID 1346824); further: nearly all actives have a fitted effect of over 50% in size
# Outline: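 SBE-bla HEK 293T cells were plated overnight at 37 C, then given compounds in DMSO plus TGF-beta1 (added as 0.25 ng/mL solution) for 5 hr. After the bla read, CellTiter-Glo was added to the same wells and luminescence read after 30 min at room temperature.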
SMILES,Potency [1],Potency [2],outcome [3],Potency [4],Potency [5],Potency [6],outcome [7],outcome [8],outcome [9],Potency [10],Potency [11],outcome [12],Potency [13],Potency [14],Potency [15],Potency [16],Potency [17],Potency [18],Potency [19],outcome [20]
Cc1ccc(O)cc1,inactive,inactive,inactive,inactive,inactive,inactive,inactive,inactive,inactive,inactive,inactive,inactive,inactive,,,,,,,
O=S(=O)(O)c1ccc2cc(O)ccc2c1,inactive,inactive,inactive,inactive,inactive,inactive,inactive,inactive,inactive,inactive,inactive,inactive,inactive,inactive,inactive,inactive,inactive and 71.6 µM (active) and 79.6 µM (active),inactive,,
CCCC(O)C(CC)CO (configuration not stated),inactive,inactive,inactive,inactive,inactive,inactive,inactive,,,inactive,inactive,inactive,inactive,inactive,inactive,inactive,inactive,inactive,inactive,
c1ccc2[nH]ccc2c1,60.1 µM (active) and inactive,,,,26.9 µM (active) and inactive,42.9 µM (active) and inactive,inactive,inactive,inactive,inactive,6.01 µM (active) and inactive,inactive,inactive,17.8 µM (active) and inactive,inactive,inactive,49.4 µM (active) and inactive,35 µM (active) and inactive,inactive,inactive
Cc1ccc(C)c(OCCCC(C)(C)C(=O)O)c1,inactive,inactive,inactive,inactive,inactive,inactive,inactive,,,inactive,inactive,inactive,inactive,inactive,inactive,inactive,50.6 µM (active) and 56.4 µM (active) and inactive,31.9 µM (active) and 35.6 µM (active) and 17.4 µM (active),,
O=c1ccc2ccccc2o1,inactive,inactive,inactive,inactive,inactive,inactive,inactive,,,inactive,inactive,inactive,inactive,inactive,inactive,inactive,inactive,inactive,inactive,
O=C(c1ccccc1)c1ccccc1,inactive,inactive,inactive,inactive,inactive,inactive,inactive,,,inactive,inactive,inactive,inactive,inactive,,,,,,
COc1ccc2[nH]cc(CCNC(C)=O)c2c1,inactive,inactive,inactive,inactive,inactive,inactive,inactive,inactive,inactive,inactive,inactive,inactive,inactive,inactive,62.1 µM (active),,,32.2 µM (active) and 35.6 µM (active),,
CCCCC(CC)COC(=O)/C=C/c1ccc(OC)cc1 (configuration not stated),inactive,inactive,,inactive,inactive,inactive,inactive,inactive,inactive,inactive,inactive,inactive,inactive,inactive,inactive,inactive,39.8 µM (active) and 25.2 µM (active) and 24.5 µM (active),19.9 µM (active) and 12.6 µM (active) and 11 µM (active),inactive,
O=NO,inactive,,,inactive,inactive,inactive,inactive,,,inactive,inactive,inactive,inactive,inactive,,,,,,inactive
CNC[C@H](O)c1cccc(O)c1,inactive,inactive,inactive,inactive,inactive,inactive,inactive,,,inactive,inactive,inactive,inactive,inactive,,,,,,
